Results from PubChem BioAssay (NCI).
Compounds without any hit were thinned out: in the full panel of roughly 83,000, 20% have a hit.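 In brief: 96-well plates, 48 h treatment, single concentration, percent growth endpoint.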 Activity calls are given as the source filed them. The calls were made as follows: active = growth percent below 10; inactive = the rest.

Assays:
Experiment in all cases: NCI-60 one-dose screen, 48 h (100 = growth as untreated, 0 = no growth, -100 = all killed)
Settings in all cases: 10 µM unless noted
[1] = system: NCI-H23 lung
[2] = system: NCI-H226 lung
[3] = system: NCI-H322M lung
[4] = system: HOP-62 NSCLC
[5] = system: NCI-H460 lung
[6] = system: HOP-92 NSCLC
[7] = system: NCI-H522 lung
[8] = system: A549/ATCC NSCLC
[9] = system: 786-0 renal
[10] = system: COLO 205 colon

Measured: growth

CC(C)c1ccc(-n2c(=S)[nH]c3sc4cc(O)ccc4c3c2=O)cc1
inactive: [1] 98.6% | [2] 92.5% | [3] 90.4% | [4] 102% | [5] 101% | [6] 80.2% | [7] 99.9% | [8] 106% | [9] 103% | [10] 102%

O=C(Nn1c2c(sc1=NC1CC1)C(=O)c1ccccc1C2=O)c1cc2ccc1CCc1ccc(cc1)CC2
active: [1] 9.63%
inactive: [2] 64.9% | [3] 96% | [4] 54.1% | [5] 53.9% | [6] 95.5% | [7] 37.3% | [8] 67.7% | [9] 68.6% | [10] 96.3%

CCOC(=O)c1c2c(n3cccc(F)c13)C(=O)c1ncccc1C2=O
inactive: [6] 38.5%
active: [1] -0.249% | [2] -6.38% | [3] 6.61% | [4] -37.4% | [5] -22.1% | [7] 1.44% | [8] -9.79% | [9] -17.3% | [10] 7.04%

C=CCSc1nnc(NC(=O)CCl)s1
inactive: [1] 93.6% | [2] 88.8% | [3] 101% | [4] 109% | [5] 99.9% | [6] 112% | [7] 85.3% | [8] 95.2% | [9] 101% | [10] 122%

Cc1cn(-c2cc(NC(=O)c3cccc(C#Cc4cccc5[nH]nc(N)c45)c3)cc(C(F)(F)F)c2)cn1
active: [6] -16.6%
inactive: [1] 37.1% | [2] 22.1% | [3] 66% | [4] 55.5% | [5] 30.5% | [7] 39.9% | [8] 45.4% | [9] 26.5% | [10] 18.6%

CCCCNC(=O)Oc1ccc(/C(=C(/C)Cc2ccc(OC)cc2)c2ccc(OCCN(CC)CC)cc2)cc1
inactive: [1] 97% | [2] 101% | [3] 84.9% | [4] 91.5% | [5] 53.3% | [6] 52.6% | [7] 85.3% | [8] 61.2% | [9] 69% | [10] 46.8%

COc1ccc(Nc2ncc(Br)c(NCCCNC(=O)c3cccs3)n2)cc1
inactive: [1] 39.2% | [2] 33.1% | [3] 56.5% | [4] 22.6% | [5] 25.1% | [6] 30% | [7] 61.3% | [8] 42.9% | [9] 34.3% | [10] 33.2%

Cc1cc(N2CCN(CC(=O)Nc3ccc4c(ccn4C)c3)CC2)nc(N2CCCCCC2)n1
inactive: [1] 99.9% | [2] 97.9% | [3] 92.9% | [4] 80.2% | [5] 101% | [6] 60.5% | [7] 73.3% | [8] 85.3% | [9] 93.8% | [10] 81.1%

COc1ccc2c(c1)CC[C@H](O)/C2=C/c1cc(OC)c(OC)c(OC)c1
inactive: [1] 30.3% | [2] 40.8% | [3] 60.5% | [4] 34.9% | [8] 13.7% | [9] 16.1%
active: [5] 4.68% | [6] 5.25% | [7] -19.2% | [10] -48.8%

C/C(Cc1ccc(Cl)cc1)=C(\c1ccc(O)cc1)c1ccc(Cl)cc1
inactive: [1] 85.2% | [2] 93.3% | [3] 83.3% | [4] 110% | [5] 91.5% | [6] 83.1% | [7] 84.1% | [8] 94.8% | [9] 89.5% | [10] 109%

COC(=O)c1nc(-c2ccc(C)cc2)oc1S(=O)(=O)c1cccc(OC)c1
active: [10] -8.96%
inactive: [1] 92.6% | [2] 87% | [3] 93.3% | [4] 96.2% | [5] 104% | [6] 79.6% | [7] 33.8% | [8] 97.5% | [9] 85.2%

Fc1cnccc1C1CC(c2ccc(N3CCNCC3)cc2)=NN1 (stereo not given)
inactive: [1] 83.8% | [2] 82.9% | [3] 89.3% | [4] 83.2% | [5] 94.9% | [6] 72.4% | [7] 81.9% | [8] 76.2% | [9] 111% | [10] 95.7%

COc1ccc(NC(=O)c2sc3nc(C)c(C(=O)/C=C/c4ccccc4)cc3c2N)cc1
inactive: [1] 63% | [2] 65.6% | [3] 13.1% | [4] 60.8% | [6] 109% | [7] 41.7% | [8] 34% | [10] 72.8%
active: [5] 6.63% | [9] 2.08%
